# From PubChem BioAssay (NCATS)
# “And” between values parts separate entries of the source, which are not always exact repeats. Equal entries are not always repeated. Inconclusive results are not listed. Unmarked numbers belong to inactive results. The source made the active and inactive calls. Calls come from the whole dose curve; as a rule, active = well fitted curve in the direction sought with a large enough effect; inconclusive = small, poorly fitted or top-dose-only effect, or another doubt; inactive = no such curve, though single readings can be large; an effect the other way counts as inactive or inconclusive.
# Tests used:
# [1] = Viability qHTS for spleen associated tyrosine kinase inhibitor (SYKi) naive MV4-11 cells (AID 1963823); note: nearly all actives have a fitted effect of over 40% in size
# Outline: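 Luminescence from CellTiter-Glo, developed 10 min at room temperature, gave viability of MV4-11 cells never exposed to SYK inhibitor. Cells (500/well) had been incubated with compounds for 72 hr under standard culture conditions.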
# [2] = Viability qHTS for spleen associated tyrosine kinase inhibitor (SYKi) drug resistant MV4-11 cells (AID 1963824); note: nearly all actives have a fitted effect of over 35% in size
# Outline: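 SYK-inhibitor-resistant MV4-11 AML cells were seeded at 500 per well onto compound and cultured 72 hours (37 °C, 5% CO2). CellTiter-Glo was then added, and after 10 min at room temperature, luminescence gave viability.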
# [3] = Quantitative highthroughput screen to assess conditional lethalithy of NOMO1 cells grown in RPMI1640 with untreated serum (RPMI+s) (AID 1963876); note: nearly all actives have a fitted effect of over 35% in size;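 for Viability: 100% = DMSO wells and 0% = empty wells without cells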
# Outline: (§1)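 Each medium arm—HPLM with 10% dialyzed FBS, or RPMI1640 with 5 mM glucose and 10% untreated or dialyzed FBS—was screened against an 11-point, 3-fold compound titration for 48 h at 37 °C, with CellTiter-Glo luminescence as endpoint.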
# [4] = Quantitative highthroughput screen to assess conditional lethalithy of NOMO1 cells grown in Human Plasma-Like Medium with dialyzed fetal bovine serum (HPLM+ds) (AID 1963878); note: nearly all actives have a fitted effect of over 35% in size;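 for Viability: 100% = DMSO wells and 0% = empty wells on each plate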
# Outline: as §1
# [5] = Quantitative highthroughput screen to assess conditional lethalithy of P12 Ichikawa cells grown in Human Plasma-Like Medium with dialyzed fetal bovine serum (HPLM+ds) (AID 1963879); conditions: Potency: viability; note: nearly all actives have a fitted effect of over 35% in size; for Viability: series mostly up to about 46 µM
# Outline: as §1
# [6] = Quantitative highthroughput screen to assess conditional lethalithy of P12 Ichikawa cells grown in RPMI1640 with dialyzed fetal bovine serum (RPMI+ds) (AID 1963880); conditions: Potency: P12-Ichikawa viability; note: nearly all actives have a fitted effect of over 35% in size;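 for Viability: 100% = DMSO wells and 0% = empty wells on each plate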
# Outline: as §1
# [7] = Quantitative highthroughput screen to assess conditional lethalithy of P12 Ichikawa cells grown in RPMI1640 with untreated serum (RPMI+s) (AID 1963881); conditions: Potency: viability; note: nearly all actives have a fitted effect of over 35% in size;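 for Viability: series mostly up to about 46 µM; 100% = DMSO wells and 0% = empty wells without cells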
# Outline: as §1
# [8] = Quantitative highthroughput screen to assess conditional lethalithy of SEM cells grown in Human Plasma-Like Medium with dialyzed fetal bovine serum (HPLM+ds) (AID 1963882); note: nearly all actives have a fitted effect of over 35% in size; for Viability: series mostly up to about 46 µM
# Outline: as §1
# [9] = Quantitative highthroughput screen to assess conditional lethalithy of SEM cells grown in RPMI1640 with unreated serum (RPMI+s) (AID 1963883); note: nearly all actives have a fitted effect of over 35% in size;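 for Viability: 100% = DMSO wells and 0% = empty wells without cells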
# Outline: as §1
# [10] = Quantitative highthroughput screen to assess conditional lethalithy of SEM cells grown in RPMI1640 with dialyzed fetal bovine serum (RPMI+ds) (AID 1963884); note: nearly all actives have a fitted effect of over 35% in size;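 for Viability: series mostly up to about 46 µM; 100% = DMSO control wells and 0% = empty wells without cells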
# Outline: as §1
# [11] = Cellular viability qHTS for adrenocortical cancer (ACC) cell line SW-13 (AID 1963989); conditions: SW-13 ACC cells viability, CellTiter-Glo, 48 h; activity (max response): active compounds read low; note: nearly all actives have a fitted effect of over 65% in size;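 for activity (max response): cells grown in serum-free medium with ITS supplement; % is set by controls: 0 for no effect and ±100 for the full control effect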
# Outline: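 Compound titrations (up to 46 uM final, in DMSO) were applied to SW-13 cells for 48 h at 37C/5% CO2. Reading used CellTiter-Glo after 20 min at room temperature; fitted curves yielded IC50 and efficacy.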
# [12] = Quantitative highthroughput screen to assess conditional lethalithy of NOMO1 cells grown in RPMI1640 with dialyzed fetal bovine serum (RPMI+ds) (AID 1963877); note: nearly all actives have a fitted effect of over 30% in size;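 for Viability: series mostly up to about 46 µM; 100% = DMSO control wells and 0% = empty wells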
# Outline: as §1
# [13] = Cellular viability qHTS for adrenocortical cancer (ACC) cell line NCI-H295R (AID 1963990); note: nearly all actives have a fitted effect of over 60% in size
# Outline: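 Readout: CellTiter-Glo luminescence, 20 min RT. Exposure: 48 h, 37C/5% CO2. Cells: NCI-H295R, ITS-DMEM serum-free. Range: up to 46 uM. Analysis: 4PL fit, IC50 plus efficacy.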
# Potency is the fitted concentration of half-maximal effect.
SMILES,Potency [1],Potency [2],Potency [3],Potency [4],Potency [5],Potency [6],Potency [7],Potency [8],Potency [9],Potency [10],activity (max response) [11],Potency [12],Potency [11],Potency [13]
NC1CCC(N[C@@H]2C[C@H]2c2ccccc2)CC1 (stereo partly drawn),inactive,inactive,inactive,inactive,inactive,inactive,inactive,inactive,inactive,inactive,-23.4%,,,
CCCCc1oc2ccc(NS(C)(=O)=O)cc2c1C(=O)c1ccc(OCCCN(CCCC)CCCC)cc1,6.68 µM (active) and 2.59 µM (active) and 6.61 µM (active),2.99 µM (active) and 2.91 µM (active) and 6.61 µM (active),1.18 µM (active),,8.33 µM (active),9.35 µM (active),8.33 µM (active),,,,,2.09 µM (active),11.6 µM (active) and 3.98 µM (active),4.11 µM (active) and 4.47 µM (active)
Cc1cccc(-c2[nH]c(C(C)(C)C)nc2-c2ccc3c(c2)OCO3)n1,2.35 µM (active),1.46 µM (active) and 2.09 µM (active),8.33 µM (active),10.5 µM (active),9.35 µM (active),11.8 µM (active),10.5 µM (active),8.33 µM (active),9.35 µM (active),9.35 µM (active),,,7.94 µM (active),4.47 µM (active)
COc1ccc(OC)c(-c2nnc3ccc(-c4ccc(OC)c(O[C@@H]5CCOC5)c4)nn23)c1,2.63 µM (active),2.95 µM (active),inactive,,,,,,,inactive,,inactive,5.01 µM (active),0.501 µM (active)
COc1cccc2c1C(=O)c1c(O)c3c(c(O)c1C2=O)C[C@@](O)(C(=O)CO)C[C@@H]3O[C@H]1C[C@H](N)[C@H](OC2CCCCO2)[C@H](C)O1 (stereo partly drawn),105 nM (active) and 74.2 nM (active),118 nM (active) and 59 nM (active),inactive,,inactive,inactive,inactive,,,inactive,,inactive,3.16 µM (active) and 5.01 µM (active),794 nM (active) and 8.91 µM (active)
C[C@@H]1COCCN1c1cc(C2(S(C)(=N)=O)CC2)nc(-c2ccnc3[nH]ccc23)n1 (stereo partly drawn),1.48 µM (active),1.18 µM (active) and 2.59 µM (active),4.67 µM (active),,4.17 µM (active),2.95 µM (active),4.67 µM (active),,1.17 µM (active),,,2.95 µM (active),,3.98 µM (active)
COc1c2occc2cc2ccc(=O)oc12,inactive,inactive,inactive,,,7.43 µM (active),,,inactive,inactive,8.25% and 3.48%,inactive,,inactive
COc1ccc2c(Oc3ccc(NC(=O)c4c(C)n(CC(C)(C)O)n(-c5ccccc5)c4=O)nc3)ccnc2c1,0.166 µM (active),0.332 µM (active),inactive,,inactive,,,,,,-3.94%,inactive,,inactive
COc1cc(Nc2nc3ccccc3nc2NS(=O)(=O)c2ccc(NC(=O)c3ccc(C)c(OC)c3)cc2)cc(OC)c1,18.6 µM (active),18.6 µM (active),inactive,,5.9 µM (active),14.8 µM (active),,,,,,7.43 µM (active),,inactive
O=C(O)C1=CC(O)C(O)[C@H](O)C1 (stereo partly drawn),inactive,inactive,inactive,,,,,inactive,inactive,inactive,-8.83%,inactive,,inactive
NC[C@H]1O[C@H](O[C@@H]2[C@@H](O)[C@@H](O[C@H]3O[C@H](CO)[C@@H](O)[C@H](N)[C@@H]3O)[C@H](N)C[C@@H]2N)[C@H](O)[C@@H](O)[C@H]1O,1.05 µM (active),inactive,inactive,inactive,inactive,inactive,inactive,inactive,inactive,inactive,12.9%,,,inactive
CC1=C[C@@H]2[C@@H]([C@@H](O)C[C@@]3(C)[C@H]2C[C@@H](C)[C@]3(O)C(=O)CO)[C@@]2(C)Cc3cnn(-c4ccccc4)c3C=C12,0.731 µM (active),1.03 µM (active),inactive,,,,,0.0372 µM (active),,0.0526 µM (active),,inactive,22.4 µM (active),8.91 µM (active)
CC(C)(C)Cn1c(N)nc2ccc(-c3[nH]c(C(C)(C)C)nc3-c3ccc(F)cc3)nc21,16.6 µM (active),461 nM (active) and 14.8 µM (active),inactive,,,inactive,inactive,inactive,,,,inactive,25.1 µM (active),
